Here are results for 32 compounds from paper PMC5540273 (PLoS ONE, 2017).
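Note: KINOMEscan kinase panel screen.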

The test system of this assay is EGFR. To be noted: concentration: 1 μM, replicates: in singlicate; n = 1.
For `Nc1ncc(-c2ccc3nccc(-c4ccncc4)c3c2)cc1S(=O)(=O)N1CCCCC1` [GSK1693850], the “%Inh” value is 1%. Under `COc1cccc(CC(=O)N2CCc3cc(-c4cn(C)c5ncnc(N)c45)ccc32)c1` [GSK2608899] stands 23%; under `CC(C)NCC(Cc1ccccc1)NC(=O)c1cc(Br)c(-c2ccnc3[nH]ccc23)s1.Cl.Cl` (centres unmarked) [GSK1383281], 26%; under `Nc1ncc(-c2cn[nH]c2)c2scc(-c3ccc4c(c3)CCN4C(=O)Cc3ccccc3)c12` [GSK2593067], 25%. The figure for `Cc1cccc(Nc2nc(NCCN)ncc2C(N)=O)c1` [GSK1292139] is 15%. The figure for `CC(C)c1nc(-c2cccc(NS(=O)(=O)c3c(F)cccc3F)c2)c(-c2ccnc(Nc3ccc(N4CCOCC4)nc3)n2)s1.Cl` [GSK1723980] is 99.1%; for `Cc1ccc(-c2ccc3occ(-c4ccc(S(C)=O)cc4)c3c2)nn1` (centres unmarked) it is 0%. On to `COc1ccc(C2=C(Nc3cccc(O)c3)C(=O)NC2=O)cc1` [SB-390766], for which the “%Inh” value is recorded as 32%. Regarding `COc1ccc(NC(=O)c2ccoc2)cc1-c1ccc(C(=O)NCC2CC2)cc1` [GW810437], the “%Inh” value worked out at 0%.

As for `Cc1nn2c(=O)cc(N3CCO[C@H](C)C3)nc2n1Cc1cccc(Cl)c1Cl` [GSK2373693], the “%Inh” value stood at 28%. In the case of `Cl.O=C(Nc1ccc(Oc2ccc3[nH]c(NC(=O)c4ccco4)nc3c2)cc1)Nc1cc(C(F)(F)F)ccc1F` [GW683134], the “%Inh” value is 44%. `O=C(O)C(F)(F)F.O=c1[nH]ccc2nc(N[C@@H]3CCNC3)nc(Nc3ccc4c(c3)S(=O)(=O)CC4)c12` [GSK2181306]: the “%Inh” value was determined as 33%. The figure for `O=C(Nc1n[nH]c2cc(-c3cccs3)ccc12)C1CC1` [SB-731284] is 4%; for `CNc1nccc(-c2ccc3c(N)n[nH]c3c2)n1` [GSK2206003] it is 25%.

For `COc1cccc(NC(=O)NCCNc2ccnc(Nc3ccc(F)cc3)n2)c1` [GSK1379879], the “%Inh” value came out at 43%. The figure for `CN(c1ccc2c(c1)nc(NCc1ccccc1)n2C)c1ccnc(Nc2ccc(CS(C)(=O)=O)cc2)n1.Cl` [GW811603] is 0%; for `Cc1ccc(O)cc1Nc1ccnc2cc(-c3ccc(CN4CCCCC4)o3)ccc12` [GW557777] it is 46%. Under `Cc1cccc(Nc2nc(N[C@H]3CCCC[C@H]3N)ncc2C(N)=O)c1.Cl` [GSK986310] stands 38%; under `c1ccc(Oc2ccc(Nc3ccnc4cc(-c5ccc(CN6CCCCC6)o5)ccc34)cc2)nc1` [GW567143], 55%. Regarding `CC(C)c1nc(-c2ccc(F)c(NS(=O)(=O)c3c(F)cccc3F)c2)c(-c2ccnc(Nc3ccc(N4CCOCC4)nc3)n2)s1` [GSK1804250], the “%Inh” value was 82%. `CCNc1nccc(-c2c(-c3ccc(F)cc3)ncn2C2CCN(C)CC2)n1`: the “%Inh” value is reported as 0%.

Take `Fc1cc(Cl)ccc1Nc1ccnc2cc(-c3ccc(CN4CCSCC4)o3)ccc12` [GW560106]: the “%Inh” value worked out at 71%. Under `NCCC(NC(=O)c1cc(Br)c(-c2ccnc3[nH]ccc23)s1)c1ccccc1.O=C(O)C(F)(F)F.O=C(O)C(F)(F)F` (centres unmarked) [GSK1307810] stands 19%; under `Cc1ccc(NC(=O)c2ccc(Cl)c(Cl)c2)cc1-c1ccc(C(=O)Nc2ccncc2)cc1` [GSK1398460], 32%. `O=C(O)C(F)(F)F.O=c1[nH]ccc2nc(N[C@@H]3CCNC3)nc(Nc3cc(Cl)cc(Cl)c3)c12` [GSK2188764]: the “%Inh” value is listed as 25%. Under `Nc1ncnc2scc(-c3ccc(NC(=O)Cc4cc(F)ccc4F)cc3)c12.O=C(O)C(F)(F)F` [SB-731254-M] stands 80%. Under `Cc1ccc(NC(=O)c2ccnc(N3CCCCC3)c2)cc1-c1ccc(C(=O)NCC2CC2)cc1` [GW775610] stands 26%; under `Fc1cc(Cl)ccc1Nc1ccnc2cc(-c3ccc(CN4CCOCC4)o3)ccc12` [GW560109], 71%; under `CS(=O)(=O)c1cccc(CNc2nc(Nc3ccc4c(c3)CCC(=O)N4)ncc2C(F)(F)F)c1`, 0%. With `Cc1cc(-c2c(-c3ccc(F)cc3)ncn2CCCN2CCOCC2)nc(N)n1` [SB-222517], the “%Inh” value was 0%. The figure for `CN1CCN(Cc2ccc(NC(=O)Nc3ccc(N(C)c4ccnc(Nc5ccc(CS(C)(=O)=O)cc5)n4)cc3)cc2)CC1.Cl` [GW827654] is 0%. On to `COc1cccc(C2=C(Nc3cccc(O)c3)C(=O)NC2=O)c1` [SB-390771], for which the “%Inh” value is listed as 41%.
